In PubChem BioAssay:
Several values for one entry are separate records, joined by “and”; a condition that tells them apart may be missing. Equal values may be shown once. Activity calls are given as the source filed them. Cut-off read from the data, not from the text of the source, unless noted: active = parasite load remaining mostly below about 12% (no sharp cut-off); inactive = mostly above about 10%.

Tests used:
[1] = P. berghei load reduction in hepatocytes – cell-based, HepG2, luciferase luminescence, HepG2 viability, primary screen (AID 624349);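 note: 100% = mean of DMSO negative control wells on the same plate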; conditions: P. berghei liver stage in HepG2, luciferase luminescence, concentration not given here; parasite load remaining: stronger effect = lower value; viability: measured here: HepG2 viability without parasites
[2] = Wnt pathway potentiators raising nuclear beta-catenin – imaging, WNT3A-conditioned medium, mouse C2C12, NPC library, primary screen (AID 1117326; in the data active = nuclear beta-catenin stimulation mostly above about 4.2%, no sharp cut-off; inactive = mostly below about 10%; note: reference of the scale not given here); conditions: stronger effect = higher value
[3] = stimulators of insulin release from INS-1E, primary screen, cell-based, 5 mM glucose, NPC library (AID 1117329;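 active = compound raises insulin release from rat beta cells at 5 mM glucose, no numeric limit stated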; note: reference of the scale not given here); conditions: rat INS-1E insulin secretion, at 10 µM, stronger effect = higher value
[4] = growth inhibition of GSK3B-pretreated HCT116 cells – cell-based, CellTiter-Glo, 0.2 to 20 µM (AID 1117336;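 active = compounds lowering colon cancer cell viability after pretreatment blocking the GSK3B kinase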); conditions: HCT116 viability after GSK3B inhibitor, at 20 µM, stronger effect = higher value
[5] = inhibition of endothelial tube formation, primary screen, imaging, VEGF stimulated, CD31 staining, tube area, NPC library (AID 1117340;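 active = compound that reduces growth-factor-driven endothelial tube area in a mixed cell culture, no cutoff stated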); conditions: VEGF-stimulated ADSC/ECFC co-culture, at 10 µM, stronger effect = higher value
[6] = GLP1 release stimulators, primary, NCI-H716, NPC library (AID 1117341;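 active = compound raises GLP1 secretion from the human gut endocrine cells, with no numeric limit stated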; note: reference of the scale not given here); conditions: NCI-H716 cells, at 10 µM, stronger effect = higher value
[7] = HCT116 colon cancer cell growth inhibition, primary screen, CellTiter-Glo luminescence, NPC library (AID 1117342;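 active = compounds that lower survival of HCT116 colon cancer cells in the luminescence readout, no numeric limit stated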); conditions: at 20 µM (top of the series)
[8] = reduced SW480 viability measured with CellTiter-Glo, NPC library, primary (AID 1117343;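 active = compounds that lower viability of the colon cancer cells in the luminescence readout, with no numeric limit stated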); conditions: CellTiter-Glo luminescence; at 20 µM (top of the series)
[9] = NPC library primary testing for decreased DLD-1 cell viability via CellTiter-Glo (AID 1117346;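 active = compounds that lower survival of DLD-1 colon cancer cells in the luminescence readout, no cutoff given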); conditions: DLD-1 viability, CellTiter-Glo luminescence; at 20 µM (top of the series)
[10] = target: 6-phosphogluconate dehydrogenase, decarboxylating (Homo sapiens) (UniProt P52209); experiment: inhibition of human phosphogluconate dehydrogenase – biochemical, recombinant enzyme, NADPH absorbance, primary screen (AID 1159550;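 active = at least 20% inhibition of 6-phosphogluconate dehydrogenase activity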); conditions: recombinant 6PGD, NADPH absorbance 341 nm; at 10 µM; stronger effect = higher value
Chain of 6-phosphogluconate dehydrogenase, decarboxylating (Homo sapiens) (P52209 whole entry, looked up): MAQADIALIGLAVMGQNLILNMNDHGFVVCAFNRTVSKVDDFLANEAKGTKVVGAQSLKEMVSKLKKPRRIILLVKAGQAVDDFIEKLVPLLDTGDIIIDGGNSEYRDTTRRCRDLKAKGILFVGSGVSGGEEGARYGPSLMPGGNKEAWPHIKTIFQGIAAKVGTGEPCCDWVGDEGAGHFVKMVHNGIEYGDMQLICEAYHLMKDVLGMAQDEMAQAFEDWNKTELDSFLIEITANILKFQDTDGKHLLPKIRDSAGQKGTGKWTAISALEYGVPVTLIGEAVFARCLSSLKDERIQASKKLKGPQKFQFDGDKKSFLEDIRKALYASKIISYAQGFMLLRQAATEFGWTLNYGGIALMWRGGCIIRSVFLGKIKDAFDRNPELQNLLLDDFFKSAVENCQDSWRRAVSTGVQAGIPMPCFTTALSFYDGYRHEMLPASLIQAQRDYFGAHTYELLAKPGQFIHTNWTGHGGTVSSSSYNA

OC(CCN1CCCCC1)(c1ccccc1)c1ccccc1
active: insulin secretion stimulation [3] 60.4%
2.1%: nuclear beta-catenin stimulation ([2]; stimulation, at 2 µM)
98.8% and 84.6%: viability [1]
inactive: parasite load remaining [1] 89.9% and 126% | nuclear beta-catenin stimulation ([2]; at 10 µM) 0.4% | viability decrease [4] 12.2% | tube area decrease [5] 1.5% | GLP1 secretion stimulation [6] 3.3% | inhibition of viability [7] 23.9% | viability decrease (inhibition) [8] 27% | viability decrease (inhibition) [9] 2.1% | inhibition [10] 12.5%

C[C@]12CC[C@@H]3c4ccc(O)cc4CC[C@H]3[C@@H]1C[C@@H](O)[C@@H]2O
70% and 67.5%: viability [1]
inactive: parasite load remaining [1] 68.5% and 32.3% | nuclear beta-catenin stimulation ([2]; at 10 µM) 4.3% | insulin secretion stimulation [3] 2% | viability decrease [4] 11.1% | tube area decrease [5] -3.9% | GLP1 secretion stimulation [6] 12.5% | inhibition of viability [7] 4.67% | viability decrease (inhibition) [8] 25.1% | viability decrease (inhibition) [9] -13.7% | inhibition [10] -14.5%
3%: nuclear beta-catenin stimulation ([2]; stimulation, at 2 µM)

C[C@@H]1C[C@H]2[C@@H]3C[C@H](F)C4=CC(=O)C=C[C@]4(C)[C@@]3(F)[C@@H](O)C[C@]2(C)[C@@]1(O)C(=O)CO
inactive: parasite load remaining [1] 102% | nuclear beta-catenin stimulation ([2]; at 10 µM) -0.8% | insulin secretion stimulation [3] 2.8% | viability decrease [4] -29.3% | tube area decrease [5] -2.9% | GLP1 secretion stimulation [6] -2.9% | inhibition of viability [7] 4.83% | viability decrease (inhibition) [8] -11.5% | viability decrease (inhibition) [9] -9.6% | inhibition [10] 8.65%
99.8%: viability [1]
0.3%: nuclear beta-catenin stimulation ([2]; stimulation, at 2 µM)

Cc1c(N(C)C)c(=O)n(-c2ccccc2)n1C
0.6%: nuclear beta-catenin stimulation ([2]; stimulation, at 2 µM)
inactive: parasite load remaining [1] 18.2% and 103% and 38% | nuclear beta-catenin stimulation ([2]; at 10 µM) 2.9% | insulin secretion stimulation [3] 0.4% | viability decrease [4] -152% | tube area decrease [5] 8.4% | GLP1 secretion stimulation [6] -1.9% | inhibition of viability [7] -13.5% | viability decrease (inhibition) [8] -4.8% | viability decrease (inhibition) [9] -6.4% | inhibition [10] 13.9%
52.4% and 97.7% and 84.1%: viability [1]

CC1(C)OC(=O)NC1=O
2.2%: nuclear beta-catenin stimulation ([2]; stimulation, at 2 µM)
active: viability decrease (inhibition) [8] 11.1%
96.6% and 74.2% and 92.6%: viability [1]
inactive: parasite load remaining [1] 76.1% and 103% and 63.9% | nuclear beta-catenin stimulation ([2]; at 10 µM) 1.7% | insulin secretion stimulation [3] 0.6% | viability decrease [4] -28.6% | tube area decrease [5] 2.9% | GLP1 secretion stimulation [6] -6.6% | inhibition of viability [7] 17.4% | viability decrease (inhibition) [9] -3.2% | inhibition [10] 10.2%

C[N+]1(C)[C@@H]2CC(OC(=O)[C@H](CO)c3ccccc3)C[C@H]1[C@@H]1O[C@@H]12 (some centres undefined)
0.9%: nuclear beta-catenin stimulation ([2]; stimulation, at 2 µM)
inactive: nuclear beta-catenin stimulation ([2]; at 10 µM) 1.5% | insulin secretion stimulation [3] 0.2% | viability decrease [4] -19.7% | tube area decrease [5] 5.6% | GLP1 secretion stimulation [6] -2.3% | inhibition of viability [7] 2% | viability decrease (inhibition) [8] -6.3% | viability decrease (inhibition) [9] -6.1% | inhibition [10] 0.481%

O=C1c2c(O)cccc2Cc2cccc(O)c21
73% and 78.8%: viability [1]
inactive: parasite load remaining [1] 94% and 68.1% | nuclear beta-catenin stimulation ([2]; at 10 µM) -3.3% | insulin secretion stimulation [3] 0.8% | viability decrease [4] 38.5% | GLP1 secretion stimulation [6] -2.2% | inhibition of viability [7] 30.9% | inhibition [10] -1.39%
active: tube area decrease [5] 108% | viability decrease (inhibition) [8] 61.6% | viability decrease (inhibition) [9] 53.6%
-2%: nuclear beta-catenin stimulation ([2]; stimulation, at 2 µM)

Nc1cc(-c2ccncc2)c[nH]c1=O
98.5%: viability [1]
inactive: parasite load remaining [1] 103% | nuclear beta-catenin stimulation ([2]; at 10 µM) 0.5% | insulin secretion stimulation [3] 0.4% | viability decrease [4] -33.1% | tube area decrease [5] -25.6% | GLP1 secretion stimulation [6] 0% | inhibition of viability [7] -3.67% | viability decrease (inhibition) [8] 15% | viability decrease (inhibition) [9] -7.5% | inhibition [10] -7.06%
1.7%: nuclear beta-catenin stimulation ([2]; stimulation, at 2 µM)

O=C(COc1ccc(Cl)cc1)N1CCN(Cc2ccc3c(c2)OCO3)CC1
-0.3%: nuclear beta-catenin stimulation ([2]; stimulation, at 2 µM)
inactive: parasite load remaining [1] 33.6% and 155% and 109% | nuclear beta-catenin stimulation ([2]; at 10 µM) 1% | insulin secretion stimulation [3] 2.3% | tube area decrease [5] 3.4% | GLP1 secretion stimulation [6] 0.1% | inhibition [10] 11.5%
49.1% and 91.8% and 89.5%: viability [1]
active: viability decrease [4] 54% | inhibition of viability [7] 53.7% | viability decrease (inhibition) [8] 56.1% | viability decrease (inhibition) [9] 52.6%

CC1CCC(NC(=O)N(CCCl)N=O)CC1 (centres undefined)
4.9%: nuclear beta-catenin stimulation ([2]; stimulation, at 2 µM)
inactive: parasite load remaining [1] 62.2% and 25.6% | nuclear beta-catenin stimulation ([2]; at 10 µM) 5.9% | insulin secretion stimulation [3] 2% | viability decrease [4] -24.4% | tube area decrease [5] 25.1% | GLP1 secretion stimulation [6] 1.7% | inhibition of viability [7] -2.27% | viability decrease (inhibition) [8] 12.6% | viability decrease (inhibition) [9] -14.1% | inhibition [10] 2.66%
87.1% and 108%: viability [1]

Nc1ncnc2nc[nH]c12
91.6% and 128%: viability [1]
-0.4%: nuclear beta-catenin stimulation ([2]; stimulation, at 2 µM)
inactive: parasite load remaining [1] 110% and 37.4% | nuclear beta-catenin stimulation ([2]; at 10 µM) -2.6% | insulin secretion stimulation [3] -0.3% | viability decrease [4] -4.6% | tube area decrease [5] -30.5% | GLP1 secretion stimulation [6] -1.7% | inhibition of viability [7] -30.2% | viability decrease (inhibition) [8] -59.6% | viability decrease (inhibition) [9] -23.8% | inhibition [10] 2.63%

CC1(C)S[C@@H]2[C@H](NC(=O)C(C(=O)O)c3ccccc3)C(=O)N2[C@H]1C(=O)O (some centres undefined)
75.2% and 98.9%: viability [1]
inactive: parasite load remaining [1] 87.5% and 61.7% | nuclear beta-catenin stimulation ([2]; at 10 µM) -0.3% | insulin secretion stimulation [3] -0.6% | viability decrease [4] -17.4% | tube area decrease [5] -10.8% | GLP1 secretion stimulation [6] -0.3% | inhibition of viability [7] -4.4% | viability decrease (inhibition) [8] -13% | viability decrease (inhibition) [9] -17.8% | inhibition [10] -9.55%
-0.3%: nuclear beta-catenin stimulation ([2]; stimulation, at 2 µM)

O=C(O)CCC(=O)Nc1ccc(S(=O)(=O)Nc2nccs2)cc1
0.6%: nuclear beta-catenin stimulation ([2]; stimulation, at 2 µM)
97.3% and 69.1% and 82.2%: viability [1]
inactive: parasite load remaining [1] 92.2% and 146% and 21.3% | nuclear beta-catenin stimulation ([2]; at 10 µM) -0.6% | insulin secretion stimulation [3] -2.6% | viability decrease [4] -3.7% | tube area decrease [5] 21% | GLP1 secretion stimulation [6] -5.7% | inhibition of viability [7] 2% | viability decrease (inhibition) [8] 40.3% | viability decrease (inhibition) [9] 9.45% | inhibition [10] -5.92%
